Compound activity from PubChem BioAssay.
Only some compounds are listed: those with a hit (about 2.4% of all), similar ones and a draw of the others.
D2 antag – HTS Assay for Allosteric Antagonists of the Human D2 Dopamine Receptor: Primary Screen for Antagonists | D(2) dopamine receptor (Homo sapiens), P14416 | HEK293 TREx D2 cells, calcium flux, dopamine EC80 | inhibition, % at 10 µM | actives 2% (n = 340,000) | AID 485344, 2010; in the data active = inhibition above about 30%; inactive = below that, where a call was filed; also: 0% is about no effect
Target sequence (P14416 whole entry, looked up): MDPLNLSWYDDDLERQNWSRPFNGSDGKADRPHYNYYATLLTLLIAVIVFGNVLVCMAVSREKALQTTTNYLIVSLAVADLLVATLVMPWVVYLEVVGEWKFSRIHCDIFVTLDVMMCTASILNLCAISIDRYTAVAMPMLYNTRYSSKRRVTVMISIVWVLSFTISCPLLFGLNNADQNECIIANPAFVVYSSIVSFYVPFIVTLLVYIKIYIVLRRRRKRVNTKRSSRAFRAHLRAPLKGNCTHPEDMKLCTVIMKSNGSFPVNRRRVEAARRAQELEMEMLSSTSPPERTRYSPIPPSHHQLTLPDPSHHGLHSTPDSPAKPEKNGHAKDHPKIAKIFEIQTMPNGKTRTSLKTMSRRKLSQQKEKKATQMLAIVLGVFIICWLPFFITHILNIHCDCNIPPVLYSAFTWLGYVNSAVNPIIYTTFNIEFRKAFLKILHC
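HEK293 T-REx D2 cells, tet-induced, calcium dye no-wash. Cpd pintool add, 180 s kinetic, then EC80 DA, 180 s kinetic. Ca flux read.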
D2 ag-1 – Beta-Arrestin HTS for Positive Allosteric Modulators of the Human D2 Dopamine Receptor: Agonists | AID 624465, 2012 | D(2) dopamine receptor (Homo sapiens), P14416 | actives 0.084% (n = 360,000) | activation, % (test concentration not listed) | DiscoveRx PathHunter D2 beta-arrestin, luminescence, 90 min; 100% = 57 uM dopamine signal; in the data active = activation above about 40%; inconclusive = between about 15% and that limit
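Agonist mode: compounds alone added to overnight-plated D2 PathHunter cells for 90 min at 37 C, with 57 uM final dopamine (EC100) defining full response. Beta-arrestin recruitment detected by chemiluminescent reagent, read after 1 h at ambient temperature.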
D2 PAM-1 – Beta-Arrestin HTS for Positive Allosteric Modulators of the Human D2 Dopamine Receptor: Potentiators | potentiation, % (concentration not given with the values) | actives 0.23% (n = 360,000) | DiscoveRx D2 beta-arrestin cells, luminescence, 90 min; 100% = 57 uM dopamine signal | D(2) dopamine receptor (Homo sapiens), P14416 | AID 624464, 2012; in the data active = potentiation above about 50%; inconclusive = mostly about 30% to 49%
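D2 cells co-treated with compound plus 50 nM dopamine (EC20) for 90 min at 37 deg C to detect potentiation. Beta-arrestin recruitment was read as enzyme-fragment luminescence after 1 h at ambient temperature. Full response was set by 57 uM dopamine.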
D2 PAM-2 – HTS Assay for Positive Allosteric Modulators of the Human D2 Dopamine Receptor: Primary Screen for Potentiators. D(2) dopamine receptor (Homo sapiens), P14416. HEK293 T-REx D2, calcium flux, EC20 dopamine potentiation. potentiation, % at 10 µM. actives 0.34% (n = 340,000). AID 485347, 2010;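 active = potentiation over 3 SD above the plate norm, cut at about 30% in these data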; also: 0% is about no effect
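Calcium flux readout, no-wash dye, 1 read/s. Inducible HEK293 Trex D2 line, overnight 30 C. Compound alone 180 s (agonist flags), then EC20 dopamine, another 180 s to score potentiation.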
D2 ag-2 – HTS Assay for Allosteric Agonists of the Human D2 Dopamine Receptor: Primary Screen for Agonists; actives 0.53% (n = 340,000); HEK293 T-REx D2 cells, calcium flux agonist mode; D(2) dopamine receptor (Homo sapiens), P14416; activation, % at 2 µM; AID 485358, 2010;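 active = activation over 3 SD above normal in the single-dose calcium agonist read, cut at about 30% in these data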; also: 0% is about no effect
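HEK293 Trex D2 cells, tetracycline-induced, o/n 30 C 5% CO2; no-wash Ca dye, RT 30–90 min; 10-cycle baseline, 23 nl cpd added, kinetic Ca read 180 s; agonist hits = positive Ca response.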
An asterisk follows results filed as active; ? = inconclusive; . = not tested or not shown.

SMILES | D2 antag | D2 ag-1 | D2 PAM-1 | D2 PAM-2 | D2 ag-2
Cc1ccc(Cn2c(CN3CCC(C(=O)O)CC3)cc3ccccc32)cc1 | . | . | . | -4.3 | .
CC1Sc2ccc(S(=O)(=O)N3CCC(C(=O)Nc4cccc(Cl)c4)CC3)cc2NC1=O (stereo not given) | 69.5* | 2.5 | -37.3 | -22.0 | 0.8
Cc1ccc(C)c(-c2nnc(NC(=O)c3ccc4c(c3)OCCO4)o2)c1 | . | . | . | . | 1.6
CCOC(=O)CCCc1c[nH]c2ccccc12 | 5.8 | -2.1 | 1.9 | -12.0 | -0.3
CCC(C)NC(=O)c1cc2cc(S(=O)(=O)N3CCCCC3)ccc2n1C (stereo not given) | . | . | . | 6.4 | 0.6
CCOc1ccc(NC(=O)CSc2nnc(C3CC3)n2C2CC2)cc1 | 42.8* | -6.6 | 1.8 | 3.8 | 0.1
C=CCNc1nc(N2CCOCC2)nc(N2CCOCC2)n1 | 31.2* | 0.2 | 0.5 | -14.2 | -0.7
CCN(CC)c1ccc(NC2=C(Cl)C(=O)c3ccccc3C2=O)cc1 | 13.1 | 10.2 | 59.5* | 1.4 | 0.3
Cc1ccc(OCCCCN2CCC(C)CC2)cc1 | 48.9* | 2.1 | -15.8 | -20.5 | 1.2
CC(OCCN1CCCC1)(c1ccc(F)cc1)c1ccc(F)cc1 | 73.2* | -10.9 | -11.2 | -23.7 | 1.2
CCc1ccc(OC(=O)c2cccnc2)cc1 | 32.1* | -6.1 | -5.8 | 2.1 | -1.8
N#Cc1ccc(Nc2ccccc2)c(N)c1 | 30.9* | -4.3 | -10.4 | -14.0 | 0.8
CCOC(=O)N1CCC(N2CCCC(C(=O)c3cc(C)c(OC)c(C)c3)C2)CC1 (stereo not given) | . | -2.2 | -5.6 | . | .
COc1cccc(/C=N/NC(=O)CNC(=O)/C=C\c2ccccc2)c1O | 53.8* | 3.3 | 2.1 | -15.9 | 0.0
CSc1nnc(CCNS(=O)(=O)c2ccccc2Br)n1C | 33.6* | -1.7 | -1.6 | -2.9 | 0.6
COc1cc(/C=N/NC(=O)c2ccncc2)cc(OC)c1OC | 2.8 | 1.8 | 1.0 | 4.8 | 0.8
CN1/C(=C\C(=O)c2cncc(Br)c2)C(C)(C)c2ccccc21 | -8.7 | -2.4 | -25.1 | -5.8 | -1.1
Cc1cc([N+](=O)[O-])nn1CC(=O)NC(C)c1ccccc1 (stereo not given) | -21.3 | -0.7 | -8.7 | 1.1 | 1.2
Cc1cc(C)n2nc(C(=O)Nc3c(C)nn(Cc4ccc(F)cc4)c3C)cc2n1 | 51.5* | 11.9 | -0.8 | -2.2 | 0.9
COc1ccc(CC(=O)NC(CC(=O)O)c2ccc(OC)cc2)cc1 (stereo not given) | 36.5* | -2.4 | -14.1 | -5.3 | -0.3
Cc1cc(C)c(C#N)c(N2CCCC2)n1 | 6.3 | -1.4 | -2.3 | 1.8 | -1.0
CCC(C)Oc1ccc(/C=C/c2[nH]c(=O)[nH]c(=O)c2[N+](=O)[O-])cc1OC (stereo not given) | -6.5 | -4.7 | -3.7 | 34.3* | -1.1
CCc1ccc(NC(=O)c2ccc3c(c2)c(C)c(C)n3Cc2ccccc2)cc1 | . | . | . | -2.9 | -0.2
CCc1cccc(NC(=O)CSC2=Nc3ccccc3N=C(c3ccc(F)cc3)C2)c1 | . | . | . | -3.6 | 2.3
Clc1cccc(OCCn2cncn2)c1Cl | . | -0.2 | -5.3 | . | .
SMILES | D2 antag | D2 ag-1 | D2 PAM-1 | D2 PAM-2 | D2 ag-2
O=C(Cn1nc2n(c1=O)-c1ccccc1SC2)N/N=C/c1cccs1 | 41.4* | -2.6 | -19.9 | -20.6 | -0.4
Cc1[nH]n2c(=O)c3c(nc2c1-c1ccccc1)CCCC3 | -17.2 | -2.6 | -39.4 | -17.8 | 3.1
Cc1cccc(N(Cc2ccccc2)C(=O)c2ccc(F)c(S(=O)(=O)N3CCOCC3)c2)c1 | 0.1 | 7.7 | -16.2 | -1.8 | 0.0
Cc1ccc(NC(=O)Cn2nc(C(F)(F)F)c3c2CCC3)cc1C | . | . | . | 3.6 | -1.0
CN(C)c1ccnc(Oc2ccc(Cl)cc2)c1C#N | -19.0 | -2.2 | -7.7 | 42.0* | 0.2
Cc1cc(C)n(C(=O)CNc2ccccc2Cl)n1 | 32.2* | -5.6 | 10.4 | 20.3 | 0.1
CCOc1ccc(C2C(=O)N(C3CCCCC3)CC(=O)N2Cc2ccccc2OC)cc1OC (stereo not given) | . | . | . | -17.0 | 0.0
Cc1ccccc1CS(=O)(=O)Cc1ccc(C(=O)NCCc2ccc(Cl)cc2)o1 | . | . | . | -15.9 | .
CCOc1ccc(-c2oc3cc(Cl)ccc3c(=O)c2O)cc1OC | . | . | . | -14.1 | 14.8
Cc1cc2ncn(/N=C/c3ccc4c(c3)OCO4)c2cc1C | 89.0* | -3.4 | -2.9 | -0.6 | 2.0
CCOC(=O)c1c(C)[nH]c(C)c1S(=O)(=O)NCC(=O)N1CCN(c2cccc(C)c2)C(C)C1 (stereo not given) | . | . | . | 6.2 | -0.3
C#CCn1c2ccccc2c2nc3ccccc3nc21 | -12.7 | 1.1 | -1.1 | 14.0 | 0.4
Cc1cc(-c2cc(C(=O)NC3CCCC3)on2)nc(NCC2CC2)n1 | 33.4* | -2.2 | -1.5 | 9.8 | 0.1
CN=c1c([N+](=O)[O-])nn(-c2ccc3c(c2)OCCO3)n1O | 2.0 | 42.4* | 24.7 | 2.6 | -1.1
CCCOc1ccc(C2c3c(-c4ccccc4O)n[nH]c3C(=O)N2CCCOCC)cc1OCC (stereo not given) | . | . | . | 14.4 | .
CCN(CC)S(=O)(=O)c1ccc2c(c1)c(=O)c(C(=O)NCc1ccccc1Cl)cn2C | . | . | . | 9.0 | 0.3
CC(=O)N1CCN(C(=S)NC(=O)C23CC4CC(CC(C4)C2)C3)CC1 | -3.0 | -1.2 | -13.5 | 33.9* | 0.3
Cc1ccc(CNc2ccc(N3CCOCC3)cc2)s1 | 7.6 | 2.1 | 18.5 | -9.8 | -1.4
COc1cc2c(cc1OC)[C@@H]1Cc3ccc(OC)c(OC)c3CN1CC2 | 57.2* | -2.0 | -19.1 | -21.3 | 4.0
CC(OCC(O)CN(C)CCOc1ccccc1)c1ccc(Cl)cc1 (stereo not given) | 25.7 | 6.1 | 16.7 | -23.0 | 31.8*
CC(C)Cc1nnc(NS(=O)(=O)c2ccccc2)s1 | . | -0.7 | -11.2 | . | .
O=C(CSc1n[nH]c(-c2ccco2)n1)Nc1ccccc1Cl | 30.3* | -4.0 | -2.1 | 8.4 | 0.2
